Results filed as inconclusive are left out. The source made the active and inactive calls. The call rests on the fitted dose curve.
Biological target: Peroxisome proliferator-activated receptor delta (Homo sapiens) (UniProt Q03181)
Experiment: qHTS assay for small molecule agonists of peroxisome proliferator-activated receptor delta signaling (AID 588534);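 further: 0% = DMSO basal wells and 100% = positive control agonist at 10 µM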
Conditions: HEK293T PPARdelta-UAS-bla, beta-lactamase ratio, 18 h; series mostly up to 76.7 µM; activation: at the top concentration
Text: NIH Chemical Genomics Center [NCGC] U.S. Environmental Protection Agency [EPA] National Institutes of Environmental Health Sciences [NIEHS] National Toxicology Program [NTP] NCGC Assay Overview The Peroxisome proliferator-activated receptors (PPARs) are lipid-activated transcription factors of the nuclear receptor superfamily with three distinct subtypes namely PPAR alpha, PPAR delta (also called PPAR beta) and PPAR gamma. All these subtypes heterodimerizes with Retinoid X receptor (RXR) and have different physiological functions. […] This role of PPAR delta implicates the potential use of its ligands in the treatment of metabolic disorders.
Compounds were screened in a titration series in 1536-well format. […] Concentration-response titration points for each compound were fitted to the Hill equation yielding concentrations of half-maximal stimulation (EC50) and maximal response (efficacy) values. qHTS protocol for PPAR-delta beta-lactamase assay in agonist mode [Step] [Parameter] [Value] [Description] 1. Reagent; 6 uL; 4000 cells/well 2. Incubation; 37 C for 5 hrs 3. Compounds; 23 nL; 0.59 nM to 92 uM 4. […] Incubation; 37 C for 18 hrs 6. Detection reagent; 1 uL of CCF4-dye 7. Incubation; RT for 2 hrs 8. Detection; Fluorescence; Envision plate reader

Chain of Peroxisome proliferator-activated receptor delta (Homo sapiens) (Q03181 whole entry, looked up): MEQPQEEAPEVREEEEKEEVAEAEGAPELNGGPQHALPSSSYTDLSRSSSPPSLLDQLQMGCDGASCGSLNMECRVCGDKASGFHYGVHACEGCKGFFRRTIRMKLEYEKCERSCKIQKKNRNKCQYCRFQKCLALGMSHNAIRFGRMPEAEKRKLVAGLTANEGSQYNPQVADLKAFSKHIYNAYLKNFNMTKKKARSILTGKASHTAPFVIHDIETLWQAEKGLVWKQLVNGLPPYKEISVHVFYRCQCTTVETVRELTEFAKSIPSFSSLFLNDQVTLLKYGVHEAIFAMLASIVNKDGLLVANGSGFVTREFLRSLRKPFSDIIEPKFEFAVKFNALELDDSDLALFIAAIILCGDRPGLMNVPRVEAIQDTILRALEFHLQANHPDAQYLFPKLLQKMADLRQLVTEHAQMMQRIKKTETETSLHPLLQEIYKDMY

SMILES | activation | outcome
CCCCCCCCC(=O)NCc1ccc(O)c(OC)c1 | 1.23% (inactive) | 
CN(C)C(=S)SSC(=S)N(C)C |  | inactive
CCCCCCCCCCCCCCCC[n+]1ccccc1 | -11.8% (inactive) | 
C#C[C@]1(O)CC[C@H]2[C@@H]3CCc4cc(O)ccc4[C@H]3CC[C@@]21C |  | inactive
CC(=O)OC/C=C(C)/C=C/C=C(C)/C=C/C1=C(C)CCCC1(C)C | -10.3% (inactive) | 
Cc1c(N(C)C)c(=O)n(-c2ccccc2)n1C |  | inactive
COP(=S)(OC)Oc1ccc(Sc2ccc(OP(=S)(OC)OC)cc2)cc1 | -5.06% (inactive) | 
CCOc1ccccc1C(N)=O | 6.61% (inactive) | 
C=C[C@@]1(C)CC(=O)[C@]2(O)[C@@]3(C)[C@@H](O)CCC(C)(C)[C@@H]3[C@H](O)[C@H](OC(C)=O)[C@@]2(C)O1 | 1.54% (inactive) | 
CCCCCCCCCCCC[N+](C)(C)Cc1ccccc1 | -10.6% (inactive) | 
Cc1cc(C(C)(C)C)c(O)c(C(C)(C)C)c1 |  | inactive
NS(=O)(=O)c1cc(C(=O)O)c(NCc2ccco2)cc1Cl |  | inactive
CCOC(=O)C(C)(C)Oc1ccc(Cl)cc1 | 3.47% (inactive) | 
COc1ccc(C(Cl)=C(c2ccc(OC)cc2)c2ccc(OC)cc2)cc1 | -1.92% (inactive) | 
Oc1ccc(/C=C/c2cc(O)cc(O)c2)cc1 | -13% (inactive) | 
Oc1ccc(Cl)cc1Cc1cc(Cl)ccc1O |  | inactive
CCCCCCCC/C=C\CCCCCCCCN | -5.04% (inactive) | 
C=CCOC(Cn1ccnc1)c1ccc(Cl)cc1Cl (stereo not given) |  | inactive
Nc1ccn([C@H]2CC[C@@H](CO)O2)c(=O)n1 |  | inactive
CCCCC(CC)COC(=O)C(C#N)=C(c1ccccc1)c1ccccc1 (stereo not given) | 3.81% (inactive) | 

SMILES | activation | outcome
O=C1O[C@H]([C@@H](O)CO)C(O)=C1O |  | inactive
COP(=O)(OC)OC=C(Cl)Cl |  | inactive
C/C=C/c1ccc(O)c(OC)c1 |  | inactive
CCOP(=S)(OCC)O/N=C(\C#N)c1ccccc1 | 13.8% (inactive) | 
Cn1cnc2c1c(=O)[nH]c(=O)n2C | 4.94% (inactive) | 
COP(=O)(OC)C(O)C(Cl)(Cl)Cl (stereo not given) | 16.3% (inactive) | 
c1ccc2[nH]c(-c3cscn3)nc2c1 |  | inactive
CCN(CC)C(=O)c1cccc(C)c1 |  | inactive
CCC(=O)O[C@H]1CC[C@H]2[C@@H]3CCC4=CC(=O)CC[C@]4(C)[C@H]3CC[C@]12C | 0.811% (inactive) | 
Oc1c(Br)cc(Br)cc1Br |  | inactive
CC1(C)[C@@H]2CC[C@@]1(C)C(=O)C2 | -4.9% (inactive) | 
C[C@]12CCC(=O)C=C1CC[C@@H]1[C@@H]2C(=O)C[C@@]2(C)[C@H]1CC[C@]2(O)C(=O)CO | -4.89% (inactive) | 
C[C@@H]1C[C@@H]([C@H](O)CC2CC(=O)NC(=O)C2)C(=O)[C@@H](C)C1 |  | inactive
COc1cccc2c1C(=O)c1c(O)c3c(c(O)c1C2=O)C[C@@](O)(C(C)=O)C[C@@H]3O[C@H]1C[C@H](N)[C@H](O)[C@H](C)O1 | -2.47% (inactive) | 
CN(C)CCC(c1ccccc1)c1ccccn1 (stereo not given) | 2.09% (inactive) | 
C[C@]12CCC(=O)C=C1CC[C@@H]1[C@@H]2[C@@H](O)C[C@@]2(C)[C@H]1CC[C@]2(O)C(=O)CO | -5.67% (inactive) | 
FC(F)(F)C(Cl)Br (stereo not given) | 9.14% (inactive) | 
O=C(CCl)c1ccc(Cl)cc1Cl | -3.5% (inactive) | 
CCCCCCCCCCCC[N+](C)(C)CCOc1ccccc1 | 4.72% (inactive) | 
Nc1ccc(N=Nc2ccccc2)c(N)n1 |  | inactive
